Data reported in the antibiotic and cytotoxicity screens of Wong et al. (2023).
Among all 39,000 compounds or so, about 3,300 (8.5%) were called active. Only a selection was taken, and actives are over-represented in it overall.

These molecules were tested on HepG2 (assay: cytotoxicity call (relative viability < 0.9)). Conditions: 10 µM.
With `COc1ccc(S(=O)(=O)N(C)C[C@H]2Oc3ccc(NS(C)(=O)=O)cc3CC(=O)N([C@@H](C)CO)C[C@@H]2C)cc1` the cytotoxicity call was “inactive”.
With `C[C@@H]1CCCCO[C@H](CN(C)C(=O)c2ccccc2)[C@@H](C)CN([C@@H](C)CO)C(=O)c2cc(NC(=O)Cc3ccccc3)ccc2O1` the cytotoxicity call was “inactive”.
`Nc1nc2c(ncn2COC(CO)CO)c(=O)[nH]1.O` was tested, and the cytotoxicity call was “inactive”.
For `C[C@H](CO)N1C[C@H](C)[C@@H](CN(C)S(=O)(=O)c2ccc(F)cc2)Oc2ccc(NS(=O)(=O)c3cccs3)cc2CC1=O`, the cytotoxicity call was “inactive”.
`CN1CCCC1CCOC(C)(c1ccccc1)c1ccc(Cl)cc1.O=C(O)C=CC(=O)O` (configuration not stated) was tested, and the cytotoxicity call was “active”.
For `C[C@H]1CN([C@@H](C)CO)C(=O)c2c(c3ccccc3n2C)-c2ccccc2CO[C@H]1CN(C)Cc1cccc(F)c1`, the cytotoxicity call was “inactive”.
For `Cc1ccccc1-c1ccc2c(c1)O[C@H](CN(C)C(=O)Nc1ccc(C(F)(F)F)cc1)[C@H](C)CN([C@@H](C)CO)S2(=O)=O`, the cytotoxicity call was “active”.
`C[C@@H]1CN([C@H](C)CO)C(=O)c2cccc(NC(=O)c3ccc(-c4nccs4)cc3)c2O[C@H]1CN(C)Cc1ccc(C(=O)Nc2ccccc2N)cc1` was tested, and the cytotoxicity call was “inactive”.
In the case of `C[C@@H]1CCCCO[C@@H](CN(C)CC2CCCCC2)[C@H](C)CN([C@H](C)CO)C(=O)c2cc(NC(=O)NC3CCCCC3)ccc2O1`, the cytotoxicity call is reported as “inactive”.
With `C[C@H](CO)N1C[C@H](C)[C@H](CN(C)S(C)(=O)=O)Oc2ccc(NC(=O)CCN3CCOCC3)cc2CC1=O` the cytotoxicity call was “inactive”.
For `C[C@@H]1CN([C@H](C)CO)C(=O)c2cc(NC(=O)c3ccccc3)ccc2O[C@@H](C)CCCCO[C@H]1CN(C)Cc1ccc(Cl)c(Cl)c1`, the cytotoxicity call was “active”.
With `Cc1noc(C)c1NC(=O)N(C)C[C@@H]1Oc2ccc(NC(=O)CCN3CCOCC3)cc2C(=O)N([C@H](C)CO)C[C@H]1C` the cytotoxicity call was “inactive”.
With `Cc1noc(C)c1S(=O)(=O)Nc1ccc2c(c1)C(=O)N([C@@H](C)CO)C[C@H](C)[C@@H](CN(C)Cc1ccc(C(F)(F)F)cc1)OCCCC[C@@H](C)O2` the cytotoxicity call was “inactive”.
With `Cc1noc(C)c1NC(=O)N(C)C[C@H]1Oc2c(NC(=O)c3ccc(-c4nccs4)cc3)cccc2C(=O)N([C@@H](C)CO)C[C@H]1C` the cytotoxicity call was “inactive”.
With `Cc1ccc(S(=O)(=O)N(C)C[C@@H]2Oc3ccc(NS(=O)(=O)c4cn(C)cn4)cc3CC(=O)N([C@H](C)CO)C[C@H]2C)cc1` the cytotoxicity call was “inactive”.
For `CC(C)c1cc(N2CC[C@@H](N)C2)nc(N)n1`, the cytotoxicity call was “inactive”.
For `C[C@@H]1CN([C@H](C)CO)C(=O)c2cc(NS(=O)(=O)c3cccs3)ccc2O[C@@H]1CN(C)Cc1ccc(Oc2ccccc2)cc1`, the cytotoxicity call was “active”.
For `Cc1nc2c(cc1C(=O)NN)c(=O)n(C)c(=O)n2C`, the cytotoxicity call was “inactive”.
With `C[C@@H]1CCCCO[C@H](CN(C)S(=O)(=O)c2ccccc2)[C@H](C)CN([C@H](C)CO)C(=O)c2cc(NS(=O)(=O)c3cn(C)cn3)ccc2O1` the cytotoxicity call was “inactive”.
With `C[C@H](CO)N1C[C@H](C)[C@H](CN(C)C(=O)Nc2ccccc2)OCCCC[C@H](C)Oc2ccc(NC(=O)NC3CCCCC3)cc2C1=O` the cytotoxicity call was “inactive”.
For `O=C(O)c1ccc2nc(O)c(=O)[nH]c2c1`, the cytotoxicity call was “inactive”.
For `CC(C)(C)OC(=O)N1CCNC(=O)C1`, the cytotoxicity call was “inactive”.
With `C[C@@H]1CCCCO[C@@H](CN(C)Cc2ccc(C(=O)O)cc2)[C@@H](C)CN([C@H](C)CO)C(=O)c2cc(NS(=O)(=O)c3cccs3)ccc2O1` the cytotoxicity call was “inactive”.
With `C[C@H](CO)N1C[C@H](C)[C@H](CN(C)Cc2ccncc2)Oc2ccc(NS(=O)(=O)c3ccccc3)cc2C1=O` the cytotoxicity call was “inactive”.
For `COc1ccc(C(=O)c2ccccc2O)c(O)c1`, the cytotoxicity call was “inactive”.
`CO[C@@H]1CN(C)C(=O)c2cc(NC(=O)NC(C)C)ccc2OC[C@@H](C)N(Cc2ccc(-c3ccccn3)cc2)C[C@H]1C` was tested, and the cytotoxicity call was “inactive”.
In the case of `C[C@@H]1CCCCO[C@H](CN(C)Cc2ccc(C(F)(F)F)cc2)[C@H](C)CN([C@@H](C)CO)C(=O)c2cc(NC(=O)Nc3ccccc3)ccc2O1`, the cytotoxicity call is reported as “active”.
For `C[C@@H]1CCCCO[C@H](CN(C)C(=O)Nc2ccc(C(F)(F)F)cc2)[C@@H](C)CN([C@H](C)CO)C(=O)c2cc(NC(=O)Nc3ccccc3)ccc2O1`, the cytotoxicity call was “inactive”.
`COCC(=O)Nc1ccc2c(c1)C(=O)N(C)[C@@H]1CC[C@H](CC(=O)N3CCc4ccccc4C3)O[C@H]1CO2` was tested, and the cytotoxicity call was “inactive”.
With `C[C@@H]1CN([C@@H](C)CO)C(=O)Cc2cc(NS(C)(=O)=O)ccc2O[C@H]1CN(C)C(=O)Nc1ccc(C(F)(F)F)cc1` the cytotoxicity call was “inactive”.
`O=C1c2ccccc2C(=O)C1c1ccc(Cl)cc1` was tested, and the cytotoxicity call was “inactive”.
`C[C@H]1CN([C@@H](C)CO)C(=O)Cc2cc(NS(=O)(=O)c3cccs3)ccc2O[C@H]1CN(C)Cc1ccc(Oc2ccccc2)cc1` was tested, and the cytotoxicity call was “inactive”.
In the case of `C[C@@H]1CCCCO[C@@H](CN(C)C(=O)CCCN(C)C)[C@H](C)CN([C@@H](C)CO)C(=O)c2cc(N(C)C)ccc2O1`, the cytotoxicity call is reported as “inactive”.
`C[C@@H]1CN([C@H](C)CO)S(=O)(=O)c2ccc(/C=C/c3ccccc3)cc2O[C@@H]1CN(C)C(=O)Nc1cc(F)ccc1F` was tested, and the cytotoxicity call was “active”.
In the case of `C[C@H]1CN([C@@H](C)CO)C(=O)c2cccc(NC(=O)c3nc4ccccc4s3)c2O[C@H]1CN(C)C(=O)Nc1ccc(F)cc1`, the cytotoxicity call is reported as “inactive”.
With `C[C@H](CO)N1C[C@H](C)[C@@H](CN(C)C(=O)Nc2ccc(C(F)(F)F)cc2)Oc2ccc(NC(=O)Cc3cn(C)c4ccccc34)cc2CC1=O` the cytotoxicity call was “inactive”.
`CCOC(=O)CC(=O)c1ccn(C)n1` was tested, and the cytotoxicity call was “inactive”.
For `Cc1ccc(S(=O)(=O)Nc2ccc3c(c2)CC(=O)N([C@H](C)CO)C[C@H](C)[C@@H](CN(C)S(=O)(=O)c2ccccc2)O3)cc1`, the cytotoxicity call was “inactive”.
`COc1ccc(S(=O)(=O)Nc2ccc3c(c2)C(=O)N([C@H](C)CO)C[C@H](C)[C@@H](CN(C)S(=O)(=O)c2cccs2)O3)cc1` was tested, and the cytotoxicity call was “inactive”.
For `CN(C)CC#Cc1ccc([C@@H]2[C@H]3CN(C(=O)CN(C)C)CCCCN3[C@H]2CO)cc1`, the cytotoxicity call was “inactive”.
`C[C@H](CO)N1C[C@H](C)[C@H](CN(C)C(=O)Nc2cccc(C(F)(F)F)c2)OCc2ccccc2-c2c(n(C)c3ccccc23)C1=O` was tested, and the cytotoxicity call was “inactive”.
In the case of `C[C@@H]1CN([C@H](C)CO)C(=O)c2cc(NS(=O)(=O)c3cn(C)cn3)ccc2O[C@H]1CN(C)Cc1ccc(C(=O)O)cc1`, the cytotoxicity call is reported as “inactive”.
